Source: PubChem
Methyltransferases: Primary Screen for Target Class Profiling of Small Molecule Inhibitors of Methyltransferases; purified enzyme, MTase-Glo SAH luminescence; active compounds read low; calls only at 40 µM; 25,000 compounds, 3.9% hits; call rule not given here
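Each enzyme was reacted with SAM and its substrate, with compounds tested once at 40 uM; SAH formed was read by MTase-Glo luminescence.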
* hit, by the source's call; i = inactive; + = active, no number. This excerpt belongs to a sample that is enriched for hits. On the % scale 0 is the no-effect control and ±100 the full control effect.

SMILES | Methyltransferases
CC[C@H]1CN(C(=O)c2ccnc(Cl)c2)CC[C@H]1CC(=O)N1CCC(C(N)=O)CC1 | i
COc1ccc(OC)c(Nc2nc3c(S(=O)(=O)c4ccc(C)cc4)nnn3c3ccccc23)c1 | i
CCC1c2ccc(C)n2CCN1C(=O)Nc1ccc(C)c(F)c1 (stereo not drawn) | i
O=C1CC(C(=O)O)C2(CCN(c3cc(C4CC4)ncn3)CC2)N1 (stereo not drawn) | i
O=C(c1ccc(C#Cc2cccc(F)c2)cn1)N1CC2CC2C1 (stereo not drawn) | i
Cc1cc2c(cc3n2CC(C)(C(=O)NC2CCCCC2)N(CCN2CCN(C)CC2)C3=O)o1 (stereo not drawn) | i
O=C(O)Cc1cccn1-c1ccc(Cl)cc1 | i
C=C1C(=O)O[C@@H]2/C=C(\CO)CC/C=C(\CO)[C@H](OC(C)=O)C(OC(=O)C(C)CC)C12 (stereo partly drawn) | i
COc1cc(C(=O)OC[C@H]2O[C@@H](Oc3ccccc3/C=C/C(=O)O)[C@H](O)[C@@H](O)[C@@H]2O)cc(OC)c1OC | +
COc1cc(C(=O)OCC2=CCC3C(C(=O)O)=COC(O[C@@H]4O[C@H](CO)[C@@H](O)[C@H](O)[C@H]4O)C23)ccc1O (stereo partly drawn) | i
CN1CC2(CCN(Cc3ccc(C#N)cc3)CC2)CC(c2ccccc2)C1=O (stereo not drawn) | i
CCCn1c(=O)c2ccc(Cl)cc2n2c(=O)n(CC(=O)NCc3ccc(Cl)cc3)nc12 | i
CCN1C(=O)c2cc3ccccc3n2CC1(C)C(=O)NCC(=O)NCc1cccs1 (stereo not drawn) | i
c1ccc(CN2CCc3[nH]cnc3C2c2ccc(-c3ccccn3)cc2)nc1 (stereo not drawn) | i
CCOc1cc(OCC)c2c(-c3ccccc3)cc(=O)oc2c1 | +
Nc1nc(NCC2CCC(CNS(=O)(=O)c3cccc4ccccc34)CC2)nc2ccccc12 (stereo not drawn) | +
COc1cc(C(CO)C(OC2OC(CO)C(O)C(O)C2O)c2ccc(O)c(OC)c2)ccc1O (stereo not drawn) | i
COCC1(CNC(=O)c2cnccn2)C[C@@H](O)[C@@H](O)C1 (stereo partly drawn) | i
COc1cccc(CN2CC(C(=O)NCc3n[nH]c(=O)[nH]3)CCC2=O)c1 (stereo not drawn) | i
CC1CCC2C(C)(C)C(O)CCC2(C)C12Cc1c(O)cc3c(c1O2)CN=C3N (stereo not drawn) | i
Cc1noc2c(NCCN3CCOCC3)cc(-c3ccsc3)nc12 | i
COC(=O)c1cc(OC)cc(OC)c1C(=O)c1c(OC)cc2c(c1O)C1CCCC(C)(O2)O1 (stereo not drawn) | i
Cn1c(=O)n(C)c2cc(S(=O)(=O)Nc3cccc(Br)c3)ccc21 | i
Cc1c(Cl)cccc1NC(=O)CN(C)S(=O)(=O)c1ccc2[nH]c3c(c2c1)CCCC3 | i
c1ccc(CN(Cc2ccoc2)[C@@H]2C[C@@H]3CO[C@H](c4ccccc4)C[C@@H]3C2)cc1 | i
SMILES | Methyltransferases
COc1ccc(N2CCN(C(=O)CCc3nnc4n(Cc5ccccc5)c(=O)c5ccccc5n34)CC2)cc1 | i
CC(C)OCCCNC(=O)C1CCCN(S(=O)(=O)c2cn(C)cn2)CCC(=O)NCC1 (stereo not drawn) | i
CC(C)N1C(=O)C2(CCN(C(=O)c3ccccc3F)CC2)C1c1ccccc1 (stereo not drawn) | i
CC(C)CCNC(=O)C1(C)Cn2c(cc3ccccc32)C(=O)N1c1ccc(F)cc1 (stereo not drawn) | i
COC(=O)c1ccc(O[C@@H]2O[C@H](CO)[C@@H](O)[C@H](O)[C@H]2O)c(OC)c1 | i
Nc1ncnc2c1nc(N)n2[C@@H]1O[C@H](CO)[C@@H](O)[C@H]1O | i
Cc1nnc(C[C@@H]2C=C(c3ccc(Cl)cc3)c3ccccc3-n3c(C)nnc32)o1 | +
C=C1C(=O)OC2CC(C)C(CCC(C)=O)=CCC12 (stereo not drawn) | i
CC(C)=C1C[C@@]2(C)C(=CC1=O)CC[C@@H](O)[C@@H]2C | i
CC1(C(=O)NC2CCCCC2)Cn2c(cc3occc32)C(=O)N1C1CCCCCC1 (stereo not drawn) | i
O=C(NC1CCCC1)N1CCCC(C(=O)N2CCC(c3nc4ncccc4[nH]3)C2)C1 (stereo not drawn) | i
O=C(Nc1cc(-c2ccccc2)nn1-c1ccccc1)c1ccc([N+](=O)[O-])cc1 | i
C=C1C(O[C@@H]2O[C@H](CO)[C@@H](O)[C@H](O)[C@@H]2O)CC2C(C)(C)C(O)CCC2(C)C1CC/C(C)=C\CO (stereo partly drawn) | +
COc1ccc(CN2C(=O)c3cc4sccc4n3CC2(C)C(=O)NC2CCC(C)CC2)cc1OC (stereo not drawn) | +
C[C@@H]1O[C@@H](OC[C@H]2O[C@@H](OCc3ccccc3)[C@H](O)[C@@H](O)[C@@H]2O)[C@H](O)[C@H](O)[C@H]1O | +
C=Cc1ccc(Cn2nc3n(C)c(=O)c4ccc(C(=O)NC5CCCCC5)cc4n3c2=O)cc1 | i
CN1C(=O)c2cc(C(=O)NCCN3CCCC3)nn2CC1(C)C(=O)NC1CCCCC1 (stereo not drawn) | i
CCCN1C(=O)c2c(C(=O)NCCC3=CCCCC3)ncn2CC1(C)C(=O)NCCC(C)C (stereo not drawn) | i
CC1(c2noc(-c3cccnc3)n2)CCN(C(=O)CCC(=O)n2ncc3c(Cl)cccc32)CC1 | i
CC(C)NC(=O)CSc1nnc2n(Cc3ccccc3)c(=O)c3ccc(C(=O)NC(C)C)cc3n12 | i
O=C(NC(NC(=S)Nc1ccc(F)c([N+](=O)[O-])c1)C(Cl)(Cl)Cl)C(c1ccccc1)c1ccccc1 (stereo not drawn) | i
CN1CCN(CCCN2c3ccccc3Sc3ccc(C(F)(F)F)cc32)CC1 | +
